# The supplement of paper PMC11732987, “Enantioselective OTUD7B fragment discovery through chemoproteomics screening and high-throughput optimisation” (Communications Chemistry, 2025)
# A number with no mark means an inactive call.
# Experiments:
# Assay in all cases: log2 ratio of Biotin-Ahx-Ub-VS probe labelling (fragment/DMSO); higher = less target engagement (more negative = stronger competition), active = hit call of the paper (q ≤ 0.05, log2 ratio ≤ -1)
# Conditions in all cases: compound concentration: 200 uM; treatment time: 3 h
# [1] = biological target: T1, USP42 (UniProt Q9H9J4)
# T1 sequence (whole entry): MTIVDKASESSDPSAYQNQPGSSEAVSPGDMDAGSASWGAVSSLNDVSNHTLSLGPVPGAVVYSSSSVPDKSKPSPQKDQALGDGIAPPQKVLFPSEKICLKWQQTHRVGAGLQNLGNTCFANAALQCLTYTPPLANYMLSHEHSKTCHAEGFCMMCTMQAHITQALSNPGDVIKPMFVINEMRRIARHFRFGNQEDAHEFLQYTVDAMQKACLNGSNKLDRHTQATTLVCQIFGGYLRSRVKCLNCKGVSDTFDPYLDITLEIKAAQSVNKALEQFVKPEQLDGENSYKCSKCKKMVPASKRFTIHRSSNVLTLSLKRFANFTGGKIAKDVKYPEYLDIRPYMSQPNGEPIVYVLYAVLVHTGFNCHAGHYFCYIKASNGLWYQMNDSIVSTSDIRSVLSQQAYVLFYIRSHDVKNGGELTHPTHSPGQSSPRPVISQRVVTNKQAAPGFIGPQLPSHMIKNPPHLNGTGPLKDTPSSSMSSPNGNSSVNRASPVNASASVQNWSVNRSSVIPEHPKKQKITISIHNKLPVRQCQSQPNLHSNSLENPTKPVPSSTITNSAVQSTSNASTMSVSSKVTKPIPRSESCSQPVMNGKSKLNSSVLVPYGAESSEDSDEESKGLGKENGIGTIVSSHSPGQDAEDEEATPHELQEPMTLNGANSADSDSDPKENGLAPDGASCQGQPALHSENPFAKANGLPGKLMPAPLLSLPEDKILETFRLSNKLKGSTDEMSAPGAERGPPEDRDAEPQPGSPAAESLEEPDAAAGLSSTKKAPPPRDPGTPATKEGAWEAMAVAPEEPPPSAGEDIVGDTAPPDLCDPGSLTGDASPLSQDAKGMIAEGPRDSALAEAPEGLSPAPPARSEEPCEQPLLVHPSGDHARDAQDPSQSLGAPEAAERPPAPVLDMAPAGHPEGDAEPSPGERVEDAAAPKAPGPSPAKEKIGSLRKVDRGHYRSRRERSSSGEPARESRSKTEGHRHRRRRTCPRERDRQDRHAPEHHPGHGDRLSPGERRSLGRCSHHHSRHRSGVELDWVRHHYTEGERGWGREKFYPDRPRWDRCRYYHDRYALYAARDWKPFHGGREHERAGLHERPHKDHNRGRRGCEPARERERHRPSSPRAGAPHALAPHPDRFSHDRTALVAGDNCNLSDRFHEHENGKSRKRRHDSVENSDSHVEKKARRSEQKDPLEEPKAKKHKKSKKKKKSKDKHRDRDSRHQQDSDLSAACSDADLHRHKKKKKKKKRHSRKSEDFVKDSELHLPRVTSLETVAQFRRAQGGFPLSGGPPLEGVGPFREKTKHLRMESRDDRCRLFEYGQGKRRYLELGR
# In short: (§1)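 HEK293T lysate (495 µg per sample, in Tris/CHAPS/IGEPAL buffer with protease inhibitors) was exposed in triplicate for 3 h to fragment at 200 µM or to vehicle, then to Biotin-Ahx-Ub-VS at 0.5 µM final for 1 h. Labelled DUBs were enriched on NeutrAvidin, digested with LysC and trypsin, and analysed by diaPASEF LC-MS/MS. Spectronaut label-free quantities were normalised to the global median, and values are average log2 ratios of fragment over vehicle from an unpaired t-test. Only proteins with ≥2 unique peptides were used.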
# [2] = biological target: USP46 (UniProt P62068)
# In short: as §1
# [3] = biological target: T2, USP47 (UniProt Q96K76)
# T2 sequence (whole entry): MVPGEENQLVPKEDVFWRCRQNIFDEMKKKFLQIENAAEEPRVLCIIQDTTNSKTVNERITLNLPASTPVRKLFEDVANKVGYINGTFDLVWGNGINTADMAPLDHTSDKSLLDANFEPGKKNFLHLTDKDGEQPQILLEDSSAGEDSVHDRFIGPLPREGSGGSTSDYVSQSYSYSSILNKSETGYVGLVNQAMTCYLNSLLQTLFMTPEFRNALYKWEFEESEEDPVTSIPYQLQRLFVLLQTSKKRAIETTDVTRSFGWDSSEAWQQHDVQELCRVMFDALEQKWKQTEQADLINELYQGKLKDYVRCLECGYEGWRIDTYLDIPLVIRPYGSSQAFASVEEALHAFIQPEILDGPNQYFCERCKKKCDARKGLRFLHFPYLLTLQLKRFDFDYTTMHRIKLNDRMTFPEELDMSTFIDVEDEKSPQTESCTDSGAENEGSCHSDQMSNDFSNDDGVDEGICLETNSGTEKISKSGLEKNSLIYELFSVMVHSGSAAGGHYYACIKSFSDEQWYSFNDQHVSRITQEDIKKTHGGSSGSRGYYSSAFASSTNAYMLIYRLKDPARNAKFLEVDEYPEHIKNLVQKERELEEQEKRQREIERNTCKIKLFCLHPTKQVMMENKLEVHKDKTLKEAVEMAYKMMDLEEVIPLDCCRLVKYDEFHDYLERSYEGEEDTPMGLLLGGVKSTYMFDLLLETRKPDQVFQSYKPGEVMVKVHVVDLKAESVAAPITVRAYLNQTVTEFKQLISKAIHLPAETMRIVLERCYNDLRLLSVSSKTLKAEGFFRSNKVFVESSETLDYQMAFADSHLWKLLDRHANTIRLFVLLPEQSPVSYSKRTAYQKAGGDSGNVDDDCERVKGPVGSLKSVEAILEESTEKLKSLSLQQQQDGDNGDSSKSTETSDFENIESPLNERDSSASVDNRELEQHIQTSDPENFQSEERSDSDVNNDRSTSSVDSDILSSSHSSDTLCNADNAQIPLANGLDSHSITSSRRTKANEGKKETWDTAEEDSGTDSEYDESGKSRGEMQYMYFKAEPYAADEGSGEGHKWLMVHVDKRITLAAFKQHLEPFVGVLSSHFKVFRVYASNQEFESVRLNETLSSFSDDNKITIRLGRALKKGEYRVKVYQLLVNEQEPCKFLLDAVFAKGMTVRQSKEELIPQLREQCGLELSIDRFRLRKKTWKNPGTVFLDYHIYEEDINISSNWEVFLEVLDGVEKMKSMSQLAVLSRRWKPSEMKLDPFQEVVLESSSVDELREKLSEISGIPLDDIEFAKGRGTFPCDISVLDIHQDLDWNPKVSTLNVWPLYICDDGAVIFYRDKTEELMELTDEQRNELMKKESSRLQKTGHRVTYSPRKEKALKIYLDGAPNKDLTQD
# In short: as §1
# [4] = biological target: T3, USP48 (UniProt Q86UV5)
# T3 sequence (whole entry): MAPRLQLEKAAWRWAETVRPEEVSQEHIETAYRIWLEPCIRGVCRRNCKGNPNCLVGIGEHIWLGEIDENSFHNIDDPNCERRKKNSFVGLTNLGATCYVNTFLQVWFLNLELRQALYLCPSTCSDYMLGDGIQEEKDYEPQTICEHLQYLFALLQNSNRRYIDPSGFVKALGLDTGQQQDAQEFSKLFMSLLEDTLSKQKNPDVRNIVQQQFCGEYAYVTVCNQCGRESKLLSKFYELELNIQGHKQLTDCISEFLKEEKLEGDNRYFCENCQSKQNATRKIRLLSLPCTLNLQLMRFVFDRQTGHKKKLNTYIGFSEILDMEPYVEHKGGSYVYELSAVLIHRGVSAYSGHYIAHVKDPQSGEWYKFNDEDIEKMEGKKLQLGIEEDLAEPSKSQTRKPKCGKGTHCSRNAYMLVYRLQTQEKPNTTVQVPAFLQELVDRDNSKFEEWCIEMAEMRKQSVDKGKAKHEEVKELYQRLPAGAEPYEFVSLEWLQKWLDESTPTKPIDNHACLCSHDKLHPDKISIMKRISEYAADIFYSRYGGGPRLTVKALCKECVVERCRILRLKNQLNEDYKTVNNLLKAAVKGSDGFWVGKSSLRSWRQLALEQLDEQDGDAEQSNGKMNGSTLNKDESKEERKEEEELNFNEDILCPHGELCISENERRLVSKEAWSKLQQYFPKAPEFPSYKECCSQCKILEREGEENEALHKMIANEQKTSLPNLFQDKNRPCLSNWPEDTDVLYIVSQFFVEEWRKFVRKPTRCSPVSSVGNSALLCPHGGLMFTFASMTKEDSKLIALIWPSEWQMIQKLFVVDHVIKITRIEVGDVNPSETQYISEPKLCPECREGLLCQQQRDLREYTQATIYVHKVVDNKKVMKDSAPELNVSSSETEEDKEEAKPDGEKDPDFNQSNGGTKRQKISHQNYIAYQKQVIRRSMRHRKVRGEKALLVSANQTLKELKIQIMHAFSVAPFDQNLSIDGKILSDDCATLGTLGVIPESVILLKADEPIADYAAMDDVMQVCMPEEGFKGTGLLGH
# In short: as §1
# [5] = biological target: T4, USP5 (UniProt P45974)
# T4 sequence (whole entry): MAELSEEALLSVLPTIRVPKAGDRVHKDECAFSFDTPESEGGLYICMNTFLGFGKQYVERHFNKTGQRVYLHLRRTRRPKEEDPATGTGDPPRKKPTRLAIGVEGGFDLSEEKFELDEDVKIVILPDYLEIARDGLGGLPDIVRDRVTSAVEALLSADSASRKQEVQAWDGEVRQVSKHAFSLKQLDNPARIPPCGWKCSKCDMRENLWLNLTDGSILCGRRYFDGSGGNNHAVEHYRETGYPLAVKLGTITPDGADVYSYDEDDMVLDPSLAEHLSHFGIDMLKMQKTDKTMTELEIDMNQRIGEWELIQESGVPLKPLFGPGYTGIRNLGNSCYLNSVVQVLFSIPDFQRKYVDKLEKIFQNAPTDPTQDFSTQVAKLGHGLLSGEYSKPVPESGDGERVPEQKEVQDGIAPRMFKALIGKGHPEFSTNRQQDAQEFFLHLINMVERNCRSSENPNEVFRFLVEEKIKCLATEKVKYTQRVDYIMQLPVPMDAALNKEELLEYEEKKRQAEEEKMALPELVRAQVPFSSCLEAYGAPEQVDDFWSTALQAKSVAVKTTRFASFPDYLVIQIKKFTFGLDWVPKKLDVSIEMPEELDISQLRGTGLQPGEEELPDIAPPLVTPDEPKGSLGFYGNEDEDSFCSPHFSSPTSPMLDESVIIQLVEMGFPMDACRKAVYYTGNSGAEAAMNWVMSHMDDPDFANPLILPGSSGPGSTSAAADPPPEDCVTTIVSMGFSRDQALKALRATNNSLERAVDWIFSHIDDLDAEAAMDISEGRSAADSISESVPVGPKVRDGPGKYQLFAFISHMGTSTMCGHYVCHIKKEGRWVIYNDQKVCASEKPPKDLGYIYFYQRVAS
# In short: as §1
# [6] = biological target: USP54 (UniProt Q70EL1)
# In short: as §1
# [7] = biological target: USP7 (UniProt Q93009)
# In short: as §1
# [8] = biological target: T5, USP8 (UniProt P40818)
# T5 sequence (whole entry): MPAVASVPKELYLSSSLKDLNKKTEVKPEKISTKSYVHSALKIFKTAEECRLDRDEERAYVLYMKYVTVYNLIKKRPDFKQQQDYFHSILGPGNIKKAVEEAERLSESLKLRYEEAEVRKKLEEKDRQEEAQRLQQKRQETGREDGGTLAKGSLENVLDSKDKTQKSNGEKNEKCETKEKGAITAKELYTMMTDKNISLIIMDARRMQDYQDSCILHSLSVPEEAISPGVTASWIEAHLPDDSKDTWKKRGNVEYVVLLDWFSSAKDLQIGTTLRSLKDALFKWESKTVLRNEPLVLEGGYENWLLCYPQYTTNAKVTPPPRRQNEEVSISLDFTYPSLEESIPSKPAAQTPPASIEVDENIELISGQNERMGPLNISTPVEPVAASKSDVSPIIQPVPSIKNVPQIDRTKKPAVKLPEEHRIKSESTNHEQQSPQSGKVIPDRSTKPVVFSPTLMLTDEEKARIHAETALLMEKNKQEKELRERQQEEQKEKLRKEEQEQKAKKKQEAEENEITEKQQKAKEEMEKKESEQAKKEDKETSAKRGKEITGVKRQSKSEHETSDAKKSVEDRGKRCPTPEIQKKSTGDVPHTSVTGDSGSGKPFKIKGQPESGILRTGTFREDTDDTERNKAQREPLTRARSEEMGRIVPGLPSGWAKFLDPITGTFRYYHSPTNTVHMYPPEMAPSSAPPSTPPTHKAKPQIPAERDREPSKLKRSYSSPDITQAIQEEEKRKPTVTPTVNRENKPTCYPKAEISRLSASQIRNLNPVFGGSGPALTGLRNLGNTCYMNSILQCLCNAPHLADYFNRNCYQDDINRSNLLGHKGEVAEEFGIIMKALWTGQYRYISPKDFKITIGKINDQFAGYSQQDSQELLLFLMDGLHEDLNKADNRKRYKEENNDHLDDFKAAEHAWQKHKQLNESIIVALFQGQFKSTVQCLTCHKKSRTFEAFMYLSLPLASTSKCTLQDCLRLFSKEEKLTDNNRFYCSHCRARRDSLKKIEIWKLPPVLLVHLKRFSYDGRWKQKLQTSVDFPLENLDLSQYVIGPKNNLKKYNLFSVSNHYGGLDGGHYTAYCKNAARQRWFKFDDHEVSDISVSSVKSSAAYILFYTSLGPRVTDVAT
# In short: as §1
# [9] = biological target: USP9X (UniProt Q93008)
# In short: as §1
# [10] = biological target: UniProt O00487
# In short: as §1
# Chain of UniProt O00487 (O00487 whole entry): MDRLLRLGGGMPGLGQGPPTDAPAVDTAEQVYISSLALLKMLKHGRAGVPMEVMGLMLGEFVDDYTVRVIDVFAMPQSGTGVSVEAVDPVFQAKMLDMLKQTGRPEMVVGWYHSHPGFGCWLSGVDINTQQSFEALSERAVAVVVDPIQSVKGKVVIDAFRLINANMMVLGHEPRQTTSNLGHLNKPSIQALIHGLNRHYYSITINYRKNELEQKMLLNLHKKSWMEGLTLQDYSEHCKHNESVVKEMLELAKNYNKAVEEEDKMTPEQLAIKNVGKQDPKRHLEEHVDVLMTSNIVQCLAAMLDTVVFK
# Chain of USP46 (P62068 whole entry): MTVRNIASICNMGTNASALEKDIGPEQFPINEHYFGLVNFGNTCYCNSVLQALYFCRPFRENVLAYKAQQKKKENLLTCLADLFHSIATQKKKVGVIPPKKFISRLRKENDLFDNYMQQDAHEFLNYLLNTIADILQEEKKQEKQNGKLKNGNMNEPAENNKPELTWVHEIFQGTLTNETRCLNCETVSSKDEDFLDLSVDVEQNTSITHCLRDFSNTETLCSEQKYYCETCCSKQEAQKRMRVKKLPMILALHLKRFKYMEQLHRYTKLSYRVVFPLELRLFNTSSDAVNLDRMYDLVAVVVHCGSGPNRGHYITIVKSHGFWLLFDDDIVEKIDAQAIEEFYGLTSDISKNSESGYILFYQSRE
# Chain of USP54 (Q70EL1 whole entry): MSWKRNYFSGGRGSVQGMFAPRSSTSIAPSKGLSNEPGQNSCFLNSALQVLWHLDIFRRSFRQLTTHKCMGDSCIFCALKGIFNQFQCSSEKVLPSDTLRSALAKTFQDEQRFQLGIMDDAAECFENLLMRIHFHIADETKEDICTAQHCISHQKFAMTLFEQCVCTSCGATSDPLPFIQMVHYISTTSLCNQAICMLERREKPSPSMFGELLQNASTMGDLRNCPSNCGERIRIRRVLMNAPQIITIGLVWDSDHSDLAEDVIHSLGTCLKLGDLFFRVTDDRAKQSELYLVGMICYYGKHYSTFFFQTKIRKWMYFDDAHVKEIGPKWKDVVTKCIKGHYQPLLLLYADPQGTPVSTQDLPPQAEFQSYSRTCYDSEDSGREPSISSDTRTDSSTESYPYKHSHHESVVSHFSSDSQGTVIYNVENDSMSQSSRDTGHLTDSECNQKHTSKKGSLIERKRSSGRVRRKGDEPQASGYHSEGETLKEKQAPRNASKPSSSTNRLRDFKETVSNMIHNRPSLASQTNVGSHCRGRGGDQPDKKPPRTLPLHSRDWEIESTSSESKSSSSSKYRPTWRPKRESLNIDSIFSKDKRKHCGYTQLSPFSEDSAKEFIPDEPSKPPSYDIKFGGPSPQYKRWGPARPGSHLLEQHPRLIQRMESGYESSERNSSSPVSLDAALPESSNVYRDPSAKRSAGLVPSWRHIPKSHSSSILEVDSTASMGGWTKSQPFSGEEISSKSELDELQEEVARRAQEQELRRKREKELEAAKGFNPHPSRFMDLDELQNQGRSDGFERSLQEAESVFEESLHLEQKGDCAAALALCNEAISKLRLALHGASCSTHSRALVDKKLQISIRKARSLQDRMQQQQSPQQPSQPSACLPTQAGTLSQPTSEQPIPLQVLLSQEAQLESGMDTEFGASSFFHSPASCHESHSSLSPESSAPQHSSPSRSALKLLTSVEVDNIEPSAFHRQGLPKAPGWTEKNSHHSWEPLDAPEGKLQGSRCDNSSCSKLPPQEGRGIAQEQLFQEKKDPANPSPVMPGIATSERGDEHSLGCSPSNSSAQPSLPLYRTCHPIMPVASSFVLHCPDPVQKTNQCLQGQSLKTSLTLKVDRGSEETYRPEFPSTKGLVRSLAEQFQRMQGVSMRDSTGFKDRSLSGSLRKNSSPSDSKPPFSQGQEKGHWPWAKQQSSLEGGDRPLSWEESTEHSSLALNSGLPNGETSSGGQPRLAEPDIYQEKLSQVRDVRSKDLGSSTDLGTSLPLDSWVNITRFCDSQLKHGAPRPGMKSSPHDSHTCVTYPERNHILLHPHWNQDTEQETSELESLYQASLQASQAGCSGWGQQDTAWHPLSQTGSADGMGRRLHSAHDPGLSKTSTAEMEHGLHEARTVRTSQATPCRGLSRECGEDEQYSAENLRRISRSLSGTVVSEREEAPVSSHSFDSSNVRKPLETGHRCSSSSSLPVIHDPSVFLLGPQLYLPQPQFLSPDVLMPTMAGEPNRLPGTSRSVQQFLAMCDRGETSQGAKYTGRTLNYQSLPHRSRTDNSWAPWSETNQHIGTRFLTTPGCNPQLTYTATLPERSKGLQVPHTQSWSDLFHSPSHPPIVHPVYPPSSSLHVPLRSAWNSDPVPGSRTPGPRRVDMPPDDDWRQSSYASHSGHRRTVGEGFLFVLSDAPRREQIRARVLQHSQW
# Chain of USP9X (Q93008 whole entry): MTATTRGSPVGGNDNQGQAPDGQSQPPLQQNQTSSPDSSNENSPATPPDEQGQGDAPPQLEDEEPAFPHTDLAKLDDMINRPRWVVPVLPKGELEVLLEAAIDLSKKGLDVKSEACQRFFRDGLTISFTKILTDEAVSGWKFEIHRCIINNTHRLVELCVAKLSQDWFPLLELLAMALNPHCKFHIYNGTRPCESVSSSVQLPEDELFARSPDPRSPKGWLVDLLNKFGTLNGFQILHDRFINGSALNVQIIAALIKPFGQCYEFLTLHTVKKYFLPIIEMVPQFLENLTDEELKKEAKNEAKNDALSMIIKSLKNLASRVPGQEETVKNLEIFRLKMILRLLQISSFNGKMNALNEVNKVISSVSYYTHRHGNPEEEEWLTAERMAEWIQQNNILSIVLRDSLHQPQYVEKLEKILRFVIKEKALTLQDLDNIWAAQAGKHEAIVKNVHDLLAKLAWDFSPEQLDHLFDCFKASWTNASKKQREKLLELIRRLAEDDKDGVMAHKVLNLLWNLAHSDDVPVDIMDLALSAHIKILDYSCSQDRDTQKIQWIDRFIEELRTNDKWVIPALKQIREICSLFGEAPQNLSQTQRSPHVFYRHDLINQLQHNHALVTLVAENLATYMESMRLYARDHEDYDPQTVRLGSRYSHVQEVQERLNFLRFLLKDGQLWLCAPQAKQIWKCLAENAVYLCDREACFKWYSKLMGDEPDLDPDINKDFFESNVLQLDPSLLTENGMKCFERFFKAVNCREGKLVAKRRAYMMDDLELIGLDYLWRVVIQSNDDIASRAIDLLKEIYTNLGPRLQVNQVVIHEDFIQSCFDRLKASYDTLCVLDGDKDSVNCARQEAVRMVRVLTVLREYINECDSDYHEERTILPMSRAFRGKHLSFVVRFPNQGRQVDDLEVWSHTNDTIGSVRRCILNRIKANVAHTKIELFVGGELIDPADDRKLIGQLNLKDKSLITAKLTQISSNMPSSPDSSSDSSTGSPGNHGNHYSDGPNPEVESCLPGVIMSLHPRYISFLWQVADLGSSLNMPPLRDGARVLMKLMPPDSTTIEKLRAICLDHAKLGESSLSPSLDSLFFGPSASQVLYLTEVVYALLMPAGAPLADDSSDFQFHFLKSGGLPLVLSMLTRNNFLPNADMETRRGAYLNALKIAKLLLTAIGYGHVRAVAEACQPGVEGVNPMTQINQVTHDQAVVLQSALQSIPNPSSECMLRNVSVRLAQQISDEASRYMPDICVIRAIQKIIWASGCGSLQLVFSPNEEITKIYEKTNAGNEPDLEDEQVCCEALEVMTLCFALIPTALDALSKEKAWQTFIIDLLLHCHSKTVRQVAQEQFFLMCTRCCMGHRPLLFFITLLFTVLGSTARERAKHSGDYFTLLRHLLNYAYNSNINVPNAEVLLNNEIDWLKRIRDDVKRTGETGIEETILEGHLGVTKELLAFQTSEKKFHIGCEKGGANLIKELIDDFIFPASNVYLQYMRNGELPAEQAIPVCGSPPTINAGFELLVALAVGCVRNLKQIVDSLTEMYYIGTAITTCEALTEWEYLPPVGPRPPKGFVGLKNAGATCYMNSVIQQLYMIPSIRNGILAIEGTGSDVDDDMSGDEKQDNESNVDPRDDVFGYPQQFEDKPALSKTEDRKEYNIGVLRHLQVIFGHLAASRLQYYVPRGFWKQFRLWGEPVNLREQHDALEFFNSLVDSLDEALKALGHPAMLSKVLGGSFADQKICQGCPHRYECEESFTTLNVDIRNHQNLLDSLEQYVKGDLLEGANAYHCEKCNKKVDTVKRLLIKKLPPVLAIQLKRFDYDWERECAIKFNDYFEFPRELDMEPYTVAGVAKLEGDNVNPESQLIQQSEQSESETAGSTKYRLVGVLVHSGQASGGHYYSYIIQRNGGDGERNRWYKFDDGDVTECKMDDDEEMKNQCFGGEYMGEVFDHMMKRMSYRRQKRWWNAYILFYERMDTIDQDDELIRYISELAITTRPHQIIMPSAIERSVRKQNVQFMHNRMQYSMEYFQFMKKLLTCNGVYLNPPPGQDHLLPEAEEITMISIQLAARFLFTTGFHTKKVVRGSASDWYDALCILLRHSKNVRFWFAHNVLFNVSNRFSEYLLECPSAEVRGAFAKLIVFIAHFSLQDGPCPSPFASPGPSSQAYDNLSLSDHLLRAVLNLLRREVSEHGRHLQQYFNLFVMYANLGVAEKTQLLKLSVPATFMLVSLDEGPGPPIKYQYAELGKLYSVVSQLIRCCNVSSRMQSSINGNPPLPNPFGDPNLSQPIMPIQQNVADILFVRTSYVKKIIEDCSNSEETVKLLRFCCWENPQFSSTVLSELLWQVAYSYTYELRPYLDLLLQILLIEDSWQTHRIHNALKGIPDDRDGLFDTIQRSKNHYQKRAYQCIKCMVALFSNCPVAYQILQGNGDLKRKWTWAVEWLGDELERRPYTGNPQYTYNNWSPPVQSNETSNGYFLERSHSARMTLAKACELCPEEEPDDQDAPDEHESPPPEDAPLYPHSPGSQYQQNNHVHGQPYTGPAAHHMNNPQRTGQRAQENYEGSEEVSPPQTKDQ
SMILES,log2 ratio of Biotin-Ahx-Ub-VS probe labelling [1],log2 ratio of Biotin-Ahx-Ub-VS probe labelling [2],log2 ratio of Biotin-Ahx-Ub-VS probe labelling [3],log2 ratio of Biotin-Ahx-Ub-VS probe labelling [4],log2 ratio of Biotin-Ahx-Ub-VS probe labelling [5],log2 ratio of Biotin-Ahx-Ub-VS probe labelling [6],log2 ratio of Biotin-Ahx-Ub-VS probe labelling [7],log2 ratio of Biotin-Ahx-Ub-VS probe labelling [8],log2 ratio of Biotin-Ahx-Ub-VS probe labelling [9],log2 ratio of Biotin-Ahx-Ub-VS probe labelling [10]
Cc1n[nH]c2c1CN(C(=O)CCl)CC2,0.421,-0.91,-1.08 (active),-0.779,-0.67,0.337,-0.758,-1.11 (active),-0.85,-0.184
O=C(CCl)N1CCC(c2noc3cc(F)ccc23)CC1,0.542,-0.343,-0.18,-0.806,0.182,0.351,-1.81 (active),-0.0714,-0.201,-0.0622
Cc1cc(C(=O)NC2CCN(C(=O)CCl)CC2)no1,-0.284,-0.048,-0.0545,-0.0815,0.0506,-0.176,-0.222,-0.0431,-0.158,-0.138
CNC(=O)C1(NC(=O)CCl)CCCCC1,-0.202,0.0346,0.28,-0.00183,0.148,0.521,-0.0838,-0.173,-0.228,0.0455
